# Assay outcomes from PubChem BioAssay.
# BoNT-F LC inh = blocks Botulinum neurotoxin F light chain protease | AID 588497 | Multiplex microsphere protease cleavage assay, flow cytometry | inhibition, % at 10 µM | actives 0.22% (n = 360,000); in the data active = inhibition above about 35%, passing the limit was not always enough; inconclusive = no clear call, values can overlap the other calls; note: plate controls were buffer without enzyme for full effect and enzyme alone for no effect
# Anthrax LF inh2 = blocks Bacillus anthracis lethal factor protease. actives 0.12% (n = 360,000). P15917. multiplex microsphere protease cleavage assay, LF. AID 588501. inhibition, % at 10 µM; note: plate controls were buffer without enzyme for full effect and enzyme alone for no effect
# Target sequence (P15917 whole entry, looked up): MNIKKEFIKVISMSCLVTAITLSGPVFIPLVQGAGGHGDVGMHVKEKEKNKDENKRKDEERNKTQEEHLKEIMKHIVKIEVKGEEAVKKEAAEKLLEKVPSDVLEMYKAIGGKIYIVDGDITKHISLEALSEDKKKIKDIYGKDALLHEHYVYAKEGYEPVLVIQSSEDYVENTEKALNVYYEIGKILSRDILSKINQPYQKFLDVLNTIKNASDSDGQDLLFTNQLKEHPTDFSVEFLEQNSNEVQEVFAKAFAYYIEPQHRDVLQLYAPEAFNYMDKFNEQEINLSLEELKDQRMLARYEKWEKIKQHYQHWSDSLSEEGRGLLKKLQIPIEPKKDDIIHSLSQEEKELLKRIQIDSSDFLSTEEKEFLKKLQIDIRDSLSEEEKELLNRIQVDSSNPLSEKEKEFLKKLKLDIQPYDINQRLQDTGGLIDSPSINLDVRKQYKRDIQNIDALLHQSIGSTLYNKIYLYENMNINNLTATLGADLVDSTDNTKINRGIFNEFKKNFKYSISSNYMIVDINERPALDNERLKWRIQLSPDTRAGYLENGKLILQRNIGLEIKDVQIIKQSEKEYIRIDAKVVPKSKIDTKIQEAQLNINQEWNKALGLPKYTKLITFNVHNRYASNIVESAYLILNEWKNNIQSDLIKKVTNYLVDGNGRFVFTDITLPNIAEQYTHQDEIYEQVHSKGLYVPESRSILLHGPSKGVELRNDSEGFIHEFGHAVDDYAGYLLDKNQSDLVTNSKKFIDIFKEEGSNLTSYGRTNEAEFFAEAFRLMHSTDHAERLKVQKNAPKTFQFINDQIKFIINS
# BoNT-A LC inh2 = blocks Botulinum neurotoxin A light chain protease; multiplex microsphere protease substrate cleavage, flow cytometry; inhibition, % at 10 µM; actives 0.17% (n = 360,000); AID 588499; note: plate controls were buffer without enzyme for full effect and enzyme alone for no effect
# Autofluor counter = flagged as autofluorescent in microsphere protease counterscreen; fluorescence intensity (test concentration not listed); compound autofluorescence counterscreen, microsphere flow cytometry; stronger effect = higher value; AID 624483; actives 3.1% (n = 360,000); in the data active = fluorescence intensity above about 16000; inconclusive = no clear call, values can overlap the other calls
# TcdB inh = TcdB glycohydrolase inhibition | P18177 | inhibition, % at 9.99 µM | TcdB glycohydrolase enzymatic assay, plate reader | actives 0.24% (n = 350,000) | AID 652162; in the data active = inhibition above about 10%
# The depositor's hits bear a star; ? = inconclusive; / = no result shown. This is one part of a sample in which hits are shown more often than they occur. Cut-off read from the data, not from the text of the source, unless noted: active = inhibition above about 30%; inconclusive = no clear call, values can overlap the other calls; inactive = below that.
SMILES,BoNT-F LC inh,Anthrax LF inh2,BoNT-A LC inh2,Autofluor counter,TcdB inh
CCOc1ccc(OCC)c(NC(=O)C2CCN(c3ncccn3)CC2)c1,-7,-2,?,22945*,/
COCCNC(=O)NC(=O)COC(=O)Cc1ccc2c(c1)OCCO2,1,0,0,22511*,/
Cc1noc(C)c1NC(=O)N(C)C[C@@H]1OCCCC[C@@H](C)Oc2ccc(NC(=O)CCC(F)(F)F)cc2C(=O)N([C@H](C)CO)C[C@H]1C,/,/,/,/,1
CCN1CCN(C(=O)c2cc(-c3cccnc3)nc3ccc(Br)cc23)CC1,-1,2,?,20068*,1
COc1ccc(-n2nnc3c(=O)n(Cc4ccccc4C)cnc32)cc1,-13,-7,-1,11273,1
CCc1ccc(N/C(SCc2cccc(F)c2)=C(/C#N)C(=O)NCc2ccco2)cc1,-18,-8,-3,8446,/
CCOC(=O)c1nnn(-c2nonc2N)c1CNC(C)C,1,-2,?,21205*,/
COc1ccc(CCn2c(C)cc3c(c2=O)C(c2ccncc2)C(C#N)=C(N)O3)cc1OC (stereo unspecified),1,-3,0,3342,/
Cc1noc(C)c1NC(=O)N[C@H]1CC[C@@H](CC(=O)N2CCN(C)CC2)O[C@H]1CO,/,/,/,/,0
C[C@@H]1CCCCO[C@@H](CN(C)C(=O)Cc2ccccc2)[C@H](C)CN([C@H](C)CO)C(=O)c2cc(NC(=O)Nc3ccc(F)cc3)ccc2O1,/,/,/,/,0
CC(C)NC(=O)N(C)C[C@H]1Oc2ccc(NC(=O)CCN3CCOCC3)cc2CC(=O)N([C@@H](C)CO)C[C@@H]1C,/,/,/,/,0
CC(NC(=O)CCC(=O)N1CCCCCC1)c1ccccc1 (stereo unspecified),36*,-2,1,4180,1
CC(=O)N1CC2(C1)[C@@H](c1ccc(-c3ccc(C#N)cc3)cc1)[C@@H](CO)N2C(=O)C1CC1,/,/,/,/,1
COc1ccc(NC(=O)CNC(=O)c2cccs2)cc1Cl,6,7,1,4344,0
O=C(CSc1nnnn1-c1cccc2ccccc12)Nc1ccc(N2CCOCC2)c(Cl)c1,1,-7,0,16201*,/
CC(=O)Nc1ccc(-c2cc(NC(C)=O)n(-c3ccccc3)n2)cc1,1,0,0,5314,/
CN(C)S(=O)(=O)N(CC(=O)Nc1ccc2ccccc2c1)c1ccccc1,-20,-2,-1,3083,/
Cc1cccc(C)c1N1CCN(c2nc(N(C)C)oc(=O)c2C#N)CC1,2,1,0,23077*,/
COc1ccccc1N1CCN(C(c2cc3cc(C)ccc3[nH]c2=O)c2nnnn2C2CCCC2)CC1 (stereo unspecified),3,0,2,21854*,/
CNC(=O)N(O)C1N(/N=C/c2cccnc2)C(=S)SC1(C)C (stereo unspecified),5,-6,0,5932,2
Cc1ccc(S(=O)(=O)N[C@@H]2CC[C@H](CCNC(=O)c3ccccc3F)O[C@@H]2CO)cc1,/,/,/,/,0
CN(C)c1ccc(C(=O)c2ccccc2)cc1,-3,-2,-2,17206*,/
C=CCSc1nc2c(cc1C#N)CCC2,7,-6,?,21788*,/
CCOc1ccc(NC(=O)CN(C2CCCCC2)S(C)(=O)=O)cc1,0,-9,?,22520*,/
Cc1nn(CCC(=O)NNC(=S)Nc2ccc(F)cc2)c(C)c1[N+](=O)[O-],2,-2,1,22117*,/
SMILES,BoNT-F LC inh,Anthrax LF inh2,BoNT-A LC inh2,Autofluor counter,TcdB inh
C[C@H](CO)N1C[C@H](C)[C@H](CN(C)C(=O)Nc2ccccc2)Oc2ncc(C#CCN(C)C)cc2C1=O,/,/,/,/,1
COC(=O)C1CCN(C(=O)c2ccccc2Oc2ccccc2)CC1,1,-4,2,20014*,/
COC(=O)COC(=O)CC(CC(N)=O)c1ccccc1 (stereo unspecified),1,-1,1,22984*,/
COc1ccc(CCn2c(=S)[nH]c3cc(C(=O)NCc4ccco4)ccc3c2=O)cc1OC,-2,1,-4,20732*,/
Cc1ccsc1-c1ccnc(-n2cccc2)n1,-2,-2,-1,16296*,/
CO[C@H]1CN(C)C(=O)c2cc(NC(=O)NC3CCCC3)ccc2OC[C@H](C)N(CC2CC2)C[C@@H]1C,/,/,/,/,0
COc1ccc(C(C(=O)NC(C)(C)C)N(C(=O)CCC(=O)Nc2cc(C)on2)c2cccc(F)c2)cc1 (stereo unspecified),-4,1,0,5373,-1
Oc1ccc(/C=N/NC2=NCCCCC2)cc1,1,0,1,10816,/
Cc1cccc(Cn2c(Cc3ccccc3)nc3ccccc32)c1,4,-1,0,2047,-1
COc1cccc(C(=O)N(Cc2cc3cc(C)ccc3[nH]c2=O)CC2CCCO2)c1 (stereo unspecified),?,-15,?,?,/
